# From PubChem BioAssay (Tox21)
# Inconclusive results are not listed. Entries that show only a call come without a potency. The source made the active and inactive calls. Unless noted, calls follow the shape of the dose curve; as a rule, active = well fitted cell-killing curve with a large enough effect in the repeat runs; inconclusive = weak or mixed curves; inactive = flat fitted curve, though single readings scatter.
# Target: Androgen receptor (Homo sapiens) (UniProt P10275)
# Experiment: qHTS assay to identify small molecule agonists of the androgen receptor (AR) signaling pathway in the presence of an antagonist (AID 1259381; calls by dose curve; also: nearly all actives have a fitted effect of over 15% in size)
# Conditions: MDA-kb2 MMTV-luciferase, AR agonist + nilutamide, 16 h; series mostly up to 92.4 µM
# Outline: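 Using human MDA-kb2 cells with an MMTV promoter–luciferase construct (AR and GR response elements), agonist activity is scored under 3.0uM nilutamide (final) co-treatment; 16hr incubation, 37C, luminescence readout via ONE-Glo.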
# Chain of Androgen receptor (Homo sapiens) (P10275 whole entry, looked up): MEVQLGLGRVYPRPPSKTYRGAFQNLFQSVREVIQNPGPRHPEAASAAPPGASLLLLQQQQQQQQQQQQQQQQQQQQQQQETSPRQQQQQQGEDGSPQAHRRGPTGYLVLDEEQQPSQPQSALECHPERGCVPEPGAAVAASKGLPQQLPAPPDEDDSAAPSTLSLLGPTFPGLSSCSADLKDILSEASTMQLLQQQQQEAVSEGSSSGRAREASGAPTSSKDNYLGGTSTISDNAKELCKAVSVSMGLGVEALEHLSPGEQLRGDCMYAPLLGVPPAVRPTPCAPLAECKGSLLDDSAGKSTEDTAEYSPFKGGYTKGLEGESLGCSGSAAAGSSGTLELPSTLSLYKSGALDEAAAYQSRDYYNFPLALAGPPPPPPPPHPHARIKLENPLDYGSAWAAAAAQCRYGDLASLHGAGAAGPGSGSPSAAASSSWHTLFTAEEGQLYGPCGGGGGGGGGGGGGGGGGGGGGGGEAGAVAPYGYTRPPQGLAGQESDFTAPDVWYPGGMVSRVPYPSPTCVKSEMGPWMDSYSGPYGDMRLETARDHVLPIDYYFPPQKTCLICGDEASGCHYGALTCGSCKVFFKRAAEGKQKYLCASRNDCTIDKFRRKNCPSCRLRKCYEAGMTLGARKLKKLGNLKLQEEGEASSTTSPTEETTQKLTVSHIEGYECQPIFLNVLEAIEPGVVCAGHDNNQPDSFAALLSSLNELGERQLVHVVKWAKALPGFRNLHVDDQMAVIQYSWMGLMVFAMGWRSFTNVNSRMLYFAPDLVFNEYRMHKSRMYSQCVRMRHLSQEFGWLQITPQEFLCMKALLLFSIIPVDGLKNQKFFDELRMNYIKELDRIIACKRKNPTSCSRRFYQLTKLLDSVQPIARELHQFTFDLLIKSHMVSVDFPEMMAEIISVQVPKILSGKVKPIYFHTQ
row,Compound,Potency
1,CCOc1ccc2c(c1)C(C)CC(C)(C)N2 (stereo not given),inactive
2,Cc1nc(C)c(C)nc1C,inactive
3,O=c1[nH][nH]c2ccccc12,inactive
4,O=C(OC1C[C@H]2CC[C@@H](C1)[N+]21CCCC1)C(O)(c1ccccc1)c1ccccc1 (stereo not given in full),inactive
5,O=C(O)c1cc(C(=O)O)c(C(=O)O)cc1C(=O)O,inactive
6,O=C(c1ccc(Cl)cc1)c1ccc(Cl)cc1,inactive
7,CC1(C)[C@@H]2CC[C@]3(C2)[C@@H]1C(=O)CCC3(C)C,inactive
8,NC(=O)c1ccccc1C(N)=O,inactive
9,O=C(O)c1ccc(O)c(O)c1,inactive
10,Cc1c(N=C=O)cccc1N=C=O,inactive
11,NCCOCCOCCN,inactive
12,CCCc1ccc(OC)cc1,inactive

# System: not listed separately
# Experiment: qHTS assay to identify small molecule antagonists of the estrogen receptor beta (ER-beta) signaling pathway - cell viability counter screen (AID 1259382); also: nearly all actives have a fitted effect of over 55% in size
# Conditions: ER-beta-UAS-bla HEK293T viability, CellTiter-Glo luminescence, 16 h; series mostly up to 92.4 µM
# Outline: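 Agonist-stimulated (1nM E2) ER-beta-UAS-bla HEK293T cells are incubated with library compounds for 16 hr at 37C. Cell viability is then assessed in the reporter-assay wells by adding CellTiter-Glo and reading luminescence after 30 min.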
row,Compound,Potency
1,CCOc1ccc2c(c1)C(C)CC(C)(C)N2 (stereo not given),inactive
2,O=c1c2ccccc2oc2ccccc12,inactive
3,Cc1cccc(C)c1NC(=O)CN1CCCC1,inactive
4,Cc1cc(N)n(-c2ccccc2)n1,inactive
5,Cc1nc(C)c(C)nc1C,inactive
6,O=C(O)c1ccccc1[N+](=O)[O-],inactive
7,Cc1c(Cl)cccc1[N+](=O)[O-],inactive
8,CCOc1ccccc1O,inactive
9,O=C(OC1C[C@H]2CC[C@@H](C1)[N+]21CCCC1)C(O)(c1ccccc1)c1ccccc1 (stereo not given in full),inactive
10,O=C(O)c1cc(C(=O)O)c(C(=O)O)cc1C(=O)O,inactive
11,CC/C=C/CCO,inactive
12,O=C(c1ccc(Cl)cc1)c1ccc(Cl)cc1,inactive
13,CC/C=C\CCO,inactive
14,CC(O)C(C)O (stereo not given),inactive
15,CC1(C)[C@@H]2CC[C@]3(C2)[C@@H]1C(=O)CCC3(C)C,inactive
16,FC1(F)C(F)(F)C(F)(F)C2(F)C(F)(C1(F)F)C(F)(F)C(F)(F)C1(F)C(F)(F)C(F)(F)C(F)(F)C(F)(F)C12F (stereo not given),inactive
17,CCCCCO,inactive

row,Compound,Potency
1,c1ccc(CN(Cc2ccccc2)Cc2ccccc2)cc1,inactive
2,CC(C)(C)c1cc(C=O)cc(C(C)(C)C)c1O,inactive
3,O=C(O)c1ccc(O)c(O)c1,inactive
4,O=[N+]([O-])c1ccccc1CCO,inactive
5,CCC(C)CCCC(C)(C)O (stereo not given),inactive
6,COc1ccc(/C(C)=C/C(=O)O)c(OC)c1,inactive
7,Cc1c(N=C=O)cccc1N=C=O,inactive
8,CC(C)Cc1nccs1,inactive
9,CO[C@@H]1COCC[C@@H]1N[C@@H]1CC[C@@](C(=O)N2CCc3ncc(C(F)(F)F)cc3C2)(C(C)C)C1,inactive
10,C=CC(C)CCC=C(C)C (stereo not given),inactive
11,CC1(C)CC(O)CC(C)(C)N1[O],inactive
12,CCOC(=O)CC(O)(CC(=O)OCC)C(=O)OCC,inactive
13,O=C1OC(=O)C2CC=CCC12 (stereo not given),inactive
14,CCCc1ccc(OC)cc1,inactive
15,O=C(Nc1ccc2c(c1)Cc1ccccc1-2)C(F)(F)F,inactive
16,CC(=O)c1ccc(Cl)c(Cl)c1Cl,inactive
